Data on one sequence can be found in PMC7862700, “An all-to-all approach to the identification of sequence-specific readers for epigenetic DNA modifications on cytosine”.

Holding throughout (test): DAPPL (digital affinity profiling via proximity ligation, sequencing); 10 mM Tris-HCl pH 7.5, 50 mM NaCl, 1 mM DTT, 4% glycerol, room temperature, 30 min; GST-TFs on glutathione beads, 16-mer random dsDNA library, 0.1% formaldehyde crosslink after washing; high values mean tight binding
Assay [1] addresses T1, FLI1 (Homo sapiens, UniProt Q01543 1-452).
T1 sequence: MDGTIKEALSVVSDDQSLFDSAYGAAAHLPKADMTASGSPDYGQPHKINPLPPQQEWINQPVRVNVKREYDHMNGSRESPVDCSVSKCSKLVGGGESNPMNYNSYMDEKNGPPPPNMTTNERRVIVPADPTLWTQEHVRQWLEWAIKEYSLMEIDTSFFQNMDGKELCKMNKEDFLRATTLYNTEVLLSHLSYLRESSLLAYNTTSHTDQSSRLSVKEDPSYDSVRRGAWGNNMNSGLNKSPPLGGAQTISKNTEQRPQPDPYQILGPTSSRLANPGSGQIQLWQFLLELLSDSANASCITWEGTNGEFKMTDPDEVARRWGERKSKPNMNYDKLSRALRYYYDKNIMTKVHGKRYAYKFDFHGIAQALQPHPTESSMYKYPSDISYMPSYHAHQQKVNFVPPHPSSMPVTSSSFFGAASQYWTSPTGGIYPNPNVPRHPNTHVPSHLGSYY
As to conditions: protein: recombinant; tags: N-terminal GST; dsDNA, one strand shown. The essentials:
(§1)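 Pools of DNA-barcoded human transcription factors, expressed in yeast as GST fusions on glutathione beads and combined with a tag-only sample, were incubated with 200 nmole of a 16-mer random double-stranded DNA library. Incubation took 30 min at room temperature in Tris/NaCl/DTT/glycerol buffer and was followed by washing, 0.1% formaldehyde crosslinking, proximity ligation (BsaI/T4 ligase, 1 h, 37 °C), PCR amplification and sequencing on an Illumina NextSeq500. Binding signal is the ratio of a hexamer's read frequency for a factor to its frequency for the tag-only sample.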

Assay [2] has as its target T2, ELK1 (Homo sapiens, UniProt P19419 1-428).
T2 sequence: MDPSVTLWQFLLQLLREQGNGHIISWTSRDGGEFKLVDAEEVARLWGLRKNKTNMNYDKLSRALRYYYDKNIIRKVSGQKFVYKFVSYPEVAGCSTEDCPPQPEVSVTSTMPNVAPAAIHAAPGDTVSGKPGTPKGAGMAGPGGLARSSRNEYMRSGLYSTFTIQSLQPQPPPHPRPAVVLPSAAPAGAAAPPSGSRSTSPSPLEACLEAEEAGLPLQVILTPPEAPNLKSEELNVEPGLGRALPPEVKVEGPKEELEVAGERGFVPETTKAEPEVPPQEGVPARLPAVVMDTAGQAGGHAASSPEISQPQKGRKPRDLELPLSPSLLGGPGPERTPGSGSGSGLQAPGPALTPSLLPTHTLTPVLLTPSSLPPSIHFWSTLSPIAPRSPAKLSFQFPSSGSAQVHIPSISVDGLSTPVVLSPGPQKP
The note with it: protein: recombinant; tags: N-terminal GST; dsDNA, one strand shown. The essentials: as §1

For assay [3], the target named is T3, GABPA (Homo sapiens, UniProt Q06546 1-454).
T3 sequence: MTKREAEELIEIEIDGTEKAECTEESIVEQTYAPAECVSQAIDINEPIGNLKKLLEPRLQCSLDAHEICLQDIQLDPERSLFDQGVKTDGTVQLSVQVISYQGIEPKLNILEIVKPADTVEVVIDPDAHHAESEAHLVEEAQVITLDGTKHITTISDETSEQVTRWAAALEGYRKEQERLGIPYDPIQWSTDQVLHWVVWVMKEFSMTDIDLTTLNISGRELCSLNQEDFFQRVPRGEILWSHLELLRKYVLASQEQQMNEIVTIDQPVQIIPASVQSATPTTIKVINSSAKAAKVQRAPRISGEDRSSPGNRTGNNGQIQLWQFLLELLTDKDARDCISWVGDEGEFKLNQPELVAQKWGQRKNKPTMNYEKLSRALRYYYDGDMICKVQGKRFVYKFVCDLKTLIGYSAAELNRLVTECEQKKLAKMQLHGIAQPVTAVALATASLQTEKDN
As to conditions: protein: recombinant; tags: N-terminal GST; dsDNA, one strand shown. The essentials: as §1

Assay [4] addresses T4, ERG (Homo sapiens, UniProt P11308 1-479).
T4 sequence: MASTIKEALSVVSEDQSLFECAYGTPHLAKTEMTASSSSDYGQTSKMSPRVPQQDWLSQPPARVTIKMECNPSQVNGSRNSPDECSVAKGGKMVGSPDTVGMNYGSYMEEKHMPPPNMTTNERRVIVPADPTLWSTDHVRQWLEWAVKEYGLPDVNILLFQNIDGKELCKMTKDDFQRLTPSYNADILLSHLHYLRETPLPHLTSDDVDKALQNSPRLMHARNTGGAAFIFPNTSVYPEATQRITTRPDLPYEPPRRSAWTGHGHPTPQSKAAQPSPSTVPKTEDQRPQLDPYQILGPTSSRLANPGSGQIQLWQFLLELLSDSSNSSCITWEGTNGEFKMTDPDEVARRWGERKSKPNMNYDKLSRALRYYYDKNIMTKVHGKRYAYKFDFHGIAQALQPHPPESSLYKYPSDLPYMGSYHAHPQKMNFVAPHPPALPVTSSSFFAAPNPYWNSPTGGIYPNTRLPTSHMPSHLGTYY
As to conditions: protein: recombinant; tags: N-terminal GST; dsDNA, one strand shown. The essentials: as §1

Assay [5] deals with ELF1 (Homo sapiens, UniProt P32519 1-619). As to conditions: protein: recombinant; tags: N-terminal GST; dsDNA, one strand shown. The essentials:
as §1

Assay [6] deals with T5, EHF (Homo sapiens, UniProt Q9NZC4 1-300).
T5 sequence: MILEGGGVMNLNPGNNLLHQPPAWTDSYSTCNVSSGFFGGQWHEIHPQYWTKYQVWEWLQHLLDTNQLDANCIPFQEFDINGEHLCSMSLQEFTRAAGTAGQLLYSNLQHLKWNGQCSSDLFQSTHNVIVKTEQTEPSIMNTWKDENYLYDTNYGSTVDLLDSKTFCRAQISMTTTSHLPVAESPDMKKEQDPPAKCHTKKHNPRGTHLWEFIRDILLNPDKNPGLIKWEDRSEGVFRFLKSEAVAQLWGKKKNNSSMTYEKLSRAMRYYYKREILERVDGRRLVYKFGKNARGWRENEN
As to conditions: protein: recombinant; tags: N-terminal GST; dsDNA, one strand shown. The essentials: as §1

The target of assay [7] is SPI1 (Homo sapiens, UniProt P17947 1-270). The note with it: protein: recombinant; tags: N-terminal GST; dsDNA, one strand shown. The essentials:
as §1

For assay [8], the target named is T6, ELK3 (Homo sapiens, UniProt P41970 1-407).
T6 sequence: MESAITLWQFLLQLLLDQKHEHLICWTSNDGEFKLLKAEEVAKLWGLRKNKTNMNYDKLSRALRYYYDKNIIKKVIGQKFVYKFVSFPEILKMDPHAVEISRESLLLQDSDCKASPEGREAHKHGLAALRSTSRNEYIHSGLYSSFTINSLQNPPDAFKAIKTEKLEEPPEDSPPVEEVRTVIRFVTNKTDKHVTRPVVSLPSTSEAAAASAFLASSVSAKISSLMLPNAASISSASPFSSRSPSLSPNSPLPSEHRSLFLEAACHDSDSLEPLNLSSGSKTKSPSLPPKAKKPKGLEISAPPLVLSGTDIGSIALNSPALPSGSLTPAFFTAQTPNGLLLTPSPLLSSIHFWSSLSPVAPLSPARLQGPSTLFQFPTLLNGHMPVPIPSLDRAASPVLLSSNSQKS
The note with it: protein: recombinant; tags: N-terminal GST; dsDNA, one strand shown. The essentials:
as §1

Assay [9] addresses T7, FEV (Homo sapiens, UniProt Q99581 1-238).
T7 sequence: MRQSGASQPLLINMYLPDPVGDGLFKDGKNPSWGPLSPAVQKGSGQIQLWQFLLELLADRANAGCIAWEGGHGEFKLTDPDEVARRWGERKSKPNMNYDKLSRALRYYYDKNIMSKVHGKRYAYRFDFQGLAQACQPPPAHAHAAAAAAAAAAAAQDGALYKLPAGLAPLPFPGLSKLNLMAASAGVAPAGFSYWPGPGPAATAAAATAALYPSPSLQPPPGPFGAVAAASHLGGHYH
As to conditions: protein: recombinant; tags: N-terminal GST; dsDNA, one strand shown. The essentials: as §1

The target of assay [10] is ETV5 (Homo sapiens, UniProt P41161 1-510). As to conditions: protein: recombinant; tags: N-terminal GST; dsDNA, one strand shown. The essentials:
as §1

For assay [11], the target named is HSF1 (Homo sapiens, UniProt Q00613 1-529). As to conditions: protein: recombinant; tags: N-terminal GST; chain copies: 3; dsDNA, one strand shown. The essentials:
as §1

In assay [12] the target is T8, SPIC (Homo sapiens, UniProt Q8N5J4 1-248).
T8 sequence: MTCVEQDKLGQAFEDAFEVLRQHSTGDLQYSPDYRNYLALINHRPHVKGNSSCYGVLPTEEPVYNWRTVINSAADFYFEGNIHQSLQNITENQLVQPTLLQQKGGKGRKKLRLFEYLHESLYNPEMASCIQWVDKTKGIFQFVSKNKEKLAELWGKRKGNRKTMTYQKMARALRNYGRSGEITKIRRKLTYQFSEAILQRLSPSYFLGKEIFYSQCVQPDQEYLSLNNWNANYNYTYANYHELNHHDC
The note with it: protein: recombinant; tags: N-terminal GST; dsDNA, one strand shown. The essentials:
as §1

The target in assay [13] is ELF4 (Homo sapiens, UniProt Q99607 1-663). The note with it: protein: recombinant; tags: N-terminal GST; dsDNA, one strand shown. The essentials: as §1
ELF4, sequence (Q99607 whole entry): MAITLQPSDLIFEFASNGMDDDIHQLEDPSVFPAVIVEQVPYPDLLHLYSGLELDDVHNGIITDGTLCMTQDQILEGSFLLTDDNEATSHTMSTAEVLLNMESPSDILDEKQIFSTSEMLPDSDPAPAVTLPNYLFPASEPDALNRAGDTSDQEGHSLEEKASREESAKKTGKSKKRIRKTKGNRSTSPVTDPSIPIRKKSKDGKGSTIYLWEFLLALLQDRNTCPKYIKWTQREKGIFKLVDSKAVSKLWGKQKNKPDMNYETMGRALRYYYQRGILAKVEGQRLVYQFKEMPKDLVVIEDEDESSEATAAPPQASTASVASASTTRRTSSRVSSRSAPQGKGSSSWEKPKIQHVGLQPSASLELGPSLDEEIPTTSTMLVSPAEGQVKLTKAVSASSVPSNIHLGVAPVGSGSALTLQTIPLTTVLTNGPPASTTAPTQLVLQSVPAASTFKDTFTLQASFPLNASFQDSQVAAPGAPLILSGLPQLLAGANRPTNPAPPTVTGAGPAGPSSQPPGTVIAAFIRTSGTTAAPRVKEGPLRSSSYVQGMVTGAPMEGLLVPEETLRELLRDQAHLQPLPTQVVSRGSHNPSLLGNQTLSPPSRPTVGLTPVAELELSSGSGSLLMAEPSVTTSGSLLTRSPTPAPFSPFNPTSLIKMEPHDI
For assay [14], the target named is T9, ELK4 (Homo sapiens, UniProt P28324-2 1-405).
T9 sequence: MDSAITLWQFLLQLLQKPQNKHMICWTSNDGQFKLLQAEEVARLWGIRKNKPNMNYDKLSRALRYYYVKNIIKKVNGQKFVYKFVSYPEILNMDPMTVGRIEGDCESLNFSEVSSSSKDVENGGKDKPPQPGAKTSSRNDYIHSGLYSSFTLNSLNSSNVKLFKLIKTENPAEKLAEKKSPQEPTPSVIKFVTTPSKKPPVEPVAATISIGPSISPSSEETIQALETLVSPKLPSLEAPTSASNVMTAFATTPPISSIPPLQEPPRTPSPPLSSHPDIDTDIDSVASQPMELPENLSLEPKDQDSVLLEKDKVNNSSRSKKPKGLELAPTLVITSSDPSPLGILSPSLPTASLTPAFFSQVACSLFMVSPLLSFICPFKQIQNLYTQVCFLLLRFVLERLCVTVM
As to conditions: protein: recombinant; tags: N-terminal GST; dsDNA, one strand shown. The essentials:
as §1

In assay [15] the target is T10, ETV2 (Homo sapiens, UniProt O00321 1-342).
T10 sequence: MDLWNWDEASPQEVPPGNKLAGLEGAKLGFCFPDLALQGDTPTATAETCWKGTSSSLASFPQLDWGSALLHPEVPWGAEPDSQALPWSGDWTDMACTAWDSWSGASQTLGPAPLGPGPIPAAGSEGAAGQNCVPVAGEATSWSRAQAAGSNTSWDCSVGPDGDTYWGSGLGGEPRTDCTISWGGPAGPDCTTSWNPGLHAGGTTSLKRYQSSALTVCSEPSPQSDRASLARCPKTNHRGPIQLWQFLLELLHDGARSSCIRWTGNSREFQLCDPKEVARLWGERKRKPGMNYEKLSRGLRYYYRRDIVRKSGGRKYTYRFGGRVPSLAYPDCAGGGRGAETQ
The note with it: protein: recombinant; tags: N-terminal GST; dsDNA, one strand shown. The essentials:
as §1

In assay [16] the target is T11, ELF3 (Homo sapiens, UniProt P78545 1-371).
T11 sequence: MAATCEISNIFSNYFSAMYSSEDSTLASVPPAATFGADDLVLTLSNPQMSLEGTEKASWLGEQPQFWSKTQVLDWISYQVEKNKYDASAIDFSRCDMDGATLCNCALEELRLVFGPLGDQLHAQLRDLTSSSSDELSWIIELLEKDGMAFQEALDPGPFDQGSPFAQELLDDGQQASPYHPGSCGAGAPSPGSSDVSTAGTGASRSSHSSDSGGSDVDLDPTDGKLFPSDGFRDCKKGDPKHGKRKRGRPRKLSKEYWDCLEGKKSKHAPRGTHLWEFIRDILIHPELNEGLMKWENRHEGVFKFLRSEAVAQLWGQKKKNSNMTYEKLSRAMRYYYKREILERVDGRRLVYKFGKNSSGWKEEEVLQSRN
The note with it: protein: recombinant; tags: N-terminal GST; dsDNA, one strand shown. The essentials: as §1

Assay [17] concerns the target CRX (Homo sapiens, UniProt O43186 1-299). As to conditions: protein: recombinant; tags: N-terminal GST; dsDNA, one strand shown. The essentials:
as §1

CRX, sequence (O43186 whole entry): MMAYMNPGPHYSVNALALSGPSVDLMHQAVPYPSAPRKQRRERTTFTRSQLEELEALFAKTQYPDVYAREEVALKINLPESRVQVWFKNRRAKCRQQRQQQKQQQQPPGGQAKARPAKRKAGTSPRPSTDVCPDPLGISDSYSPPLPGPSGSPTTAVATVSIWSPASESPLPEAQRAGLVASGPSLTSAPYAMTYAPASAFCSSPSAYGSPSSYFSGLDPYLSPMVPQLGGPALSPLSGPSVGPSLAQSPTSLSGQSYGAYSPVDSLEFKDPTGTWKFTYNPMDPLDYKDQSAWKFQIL
HSF1, sequence (Q00613 whole entry): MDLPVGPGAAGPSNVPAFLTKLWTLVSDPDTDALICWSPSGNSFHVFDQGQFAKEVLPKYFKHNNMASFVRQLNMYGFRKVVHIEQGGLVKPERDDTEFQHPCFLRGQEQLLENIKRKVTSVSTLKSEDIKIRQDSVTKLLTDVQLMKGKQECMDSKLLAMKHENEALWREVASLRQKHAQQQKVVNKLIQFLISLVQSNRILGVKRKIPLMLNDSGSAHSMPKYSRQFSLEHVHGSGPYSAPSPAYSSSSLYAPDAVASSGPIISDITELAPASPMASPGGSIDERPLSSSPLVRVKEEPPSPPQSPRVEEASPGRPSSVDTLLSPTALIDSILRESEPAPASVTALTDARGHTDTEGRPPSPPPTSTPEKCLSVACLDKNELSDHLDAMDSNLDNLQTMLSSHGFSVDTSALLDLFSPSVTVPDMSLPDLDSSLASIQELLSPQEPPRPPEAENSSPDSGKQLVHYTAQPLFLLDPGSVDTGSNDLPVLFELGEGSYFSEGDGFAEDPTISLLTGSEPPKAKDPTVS
ELF1, sequence (P32519 whole entry): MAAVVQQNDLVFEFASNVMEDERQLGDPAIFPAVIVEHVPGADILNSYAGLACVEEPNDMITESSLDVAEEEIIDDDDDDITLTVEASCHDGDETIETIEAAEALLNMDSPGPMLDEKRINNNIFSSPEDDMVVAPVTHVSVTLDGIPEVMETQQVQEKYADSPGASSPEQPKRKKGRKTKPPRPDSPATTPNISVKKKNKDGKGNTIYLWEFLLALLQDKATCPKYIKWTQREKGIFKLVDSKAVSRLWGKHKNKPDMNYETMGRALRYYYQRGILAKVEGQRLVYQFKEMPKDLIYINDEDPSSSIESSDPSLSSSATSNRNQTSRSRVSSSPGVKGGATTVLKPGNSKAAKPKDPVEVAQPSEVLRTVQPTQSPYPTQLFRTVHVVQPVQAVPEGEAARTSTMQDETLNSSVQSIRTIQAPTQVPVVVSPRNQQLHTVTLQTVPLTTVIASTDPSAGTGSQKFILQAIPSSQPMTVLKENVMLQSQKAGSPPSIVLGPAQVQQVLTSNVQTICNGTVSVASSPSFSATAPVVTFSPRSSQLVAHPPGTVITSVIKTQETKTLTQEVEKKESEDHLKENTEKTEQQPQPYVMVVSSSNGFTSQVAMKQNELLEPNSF
ETV5, sequence (P41161 whole entry): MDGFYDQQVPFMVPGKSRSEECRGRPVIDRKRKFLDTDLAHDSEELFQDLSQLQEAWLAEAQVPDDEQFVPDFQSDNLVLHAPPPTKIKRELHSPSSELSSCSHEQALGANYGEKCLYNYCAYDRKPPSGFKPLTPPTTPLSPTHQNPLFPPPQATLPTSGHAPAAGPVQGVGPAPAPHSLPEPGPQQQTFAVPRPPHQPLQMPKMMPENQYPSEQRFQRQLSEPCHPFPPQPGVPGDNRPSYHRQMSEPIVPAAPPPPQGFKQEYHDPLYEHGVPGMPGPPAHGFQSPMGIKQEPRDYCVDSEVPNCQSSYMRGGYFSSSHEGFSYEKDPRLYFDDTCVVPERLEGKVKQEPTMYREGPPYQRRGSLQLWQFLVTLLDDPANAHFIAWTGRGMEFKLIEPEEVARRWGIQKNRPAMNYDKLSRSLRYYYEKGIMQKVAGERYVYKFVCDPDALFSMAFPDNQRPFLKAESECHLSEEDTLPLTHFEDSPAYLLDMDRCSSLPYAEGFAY

Consider TAGAAT, for which the binding signal is 1.1 fold enrichment (6-mer frequency, TF over GST control) in assay [1]; 1.06 fold enrichment (6-mer frequency, TF over GST control) in assay [2]; 1.03 fold enrichment (6-mer frequency, TF over GST control) in assay [3]; 1.03 fold enrichment (6-mer frequency, TF over GST control) in [4]; 1.1 fold enrichment (6-mer frequency, TF over GST control) in [5]; 1.01 fold enrichment (6-mer frequency, TF over GST control) in [6]. The binding signal is 1.15 fold enrichment (6-mer frequency, TF over GST control) in assay [7]; 1.15 fold enrichment (6-mer frequency, TF over GST control) in [8]; 1.04 fold enrichment (6-mer frequency, TF over GST control) in [9]; 1.03 fold enrichment (6-mer frequency, TF over GST control) in assay [10]; 3.07 fold enrichment (6-mer frequency, TF over GST control) in assay [11]; 1.04 fold enrichment (6-mer frequency, TF over GST control) in assay [12]. Also, the binding signal in [13] was 1.13 fold enrichment (6-mer frequency, TF over GST control); in [14], 1.14 fold enrichment (6-mer frequency, TF over GST control); in assay [15], 1.06 fold enrichment (6-mer frequency, TF over GST control); in assay [16], 1.19 fold enrichment (6-mer frequency, TF over GST control); in [17] it was 1.83 fold enrichment (6-mer frequency, TF over GST control).
